# Most compounds without a hit are left out; they make up all but 2.4% or so of the library.
# D2 ag-1 = activates the human D2 dopamine receptor. DiscoveRx PathHunter D2 beta-arrestin, luminescence, 90 min; 100% = 57 uM dopamine signal. activation, % (concentration not given with the values). AID 624465. 360,000 tested, 0.084% active. P14416; in the data active = activation above about 40%; inconclusive = between about 15% and that limit
# Target sequence (P14416 whole entry, looked up): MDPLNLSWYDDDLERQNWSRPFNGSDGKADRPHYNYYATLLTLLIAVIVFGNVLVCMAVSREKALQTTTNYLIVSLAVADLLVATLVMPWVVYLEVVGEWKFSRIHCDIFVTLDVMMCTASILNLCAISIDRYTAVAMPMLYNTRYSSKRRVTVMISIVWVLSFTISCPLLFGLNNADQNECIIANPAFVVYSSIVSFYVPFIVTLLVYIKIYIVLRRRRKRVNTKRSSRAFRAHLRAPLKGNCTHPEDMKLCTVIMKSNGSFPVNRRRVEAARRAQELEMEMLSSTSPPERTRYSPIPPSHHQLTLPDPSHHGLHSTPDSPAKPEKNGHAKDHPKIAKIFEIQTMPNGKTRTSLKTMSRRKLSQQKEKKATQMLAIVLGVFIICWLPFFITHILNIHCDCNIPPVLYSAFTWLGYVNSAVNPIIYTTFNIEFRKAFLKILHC
#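 Agonist mode: compounds alone added to overnight-plated D2 PathHunter cells for 90 min at 37 C, with 57 uM final dopamine (EC100) defining full response. Beta-arrestin recruitment detected by chemiluminescent reagent, read after 1 h at ambient temperature.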
# D2 PAM-1 = positive allosteric modulators of human D2 dopamine receptor. P14416. AID 485347. HEK293 T-REx D2, calcium flux, EC20 dopamine potentiation. 340,000 tested, 0.34% active. potentiation, % at 10 µM;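 active = potentiation over 3 SD above the plate norm, cut at about 30% in these data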; also: 0% is about no effect
#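 Using a no-wash calcium dye in inducible, force-coupled HEK293 Trex cells expressing D2, we tracked fluorescence each second for 180 s after compound, then for 180 s after EC20 dopamine to detect augmented signalling.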
# D2 ag-2 = agonists of human D2 dopamine receptor; HEK293 T-REx D2 cells, calcium flux agonist mode; AID 485358; activation, % at 2 µM; 340,000 tested, 0.53% active; P14416;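 active = activation over 3 SD above normal in the single-dose calcium agonist read, cut at about 30% in these data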; also: 0% is about no effect
#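 Calcium-flux readout, 1 cycle/sec over 180 s following compound pin transfer, in inducible HEK293 Trex D2 cells (force-coupled); dopamine controls included. Positive calcium responses during this window marked compounds as potential agonists.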
# D2 antagonist = D2 dopamine receptor (human) antagonism. HEK293 TREx D2 cells, calcium flux, dopamine EC80. inhibition, % at 10 µM. 340,000 tested, 2% active. AID 485344; in the data active = inhibition above about 30%; inactive = below that, where a call was filed; also: 0% is about no effect
#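 Overnight-induced (tetracycline, 30 C) HEK293 T-REx cells carrying force-coupled D2 receive a no-wash calcium dye, then compound, then EC80 dopamine at 180 s; signals are read kinetically throughout.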
# D2 PAM-2 = positive allosteric modulators of human D2 dopamine receptor | 360,000 tested, 0.23% active | potentiation, % (no concentration beside the values) | AID 624464 | DiscoveRx D2 beta-arrestin cells, luminescence, 90 min; 100% = 57 uM dopamine signal | P14416; in the data active = potentiation above about 50%; inconclusive = mostly about 30% to 49%
#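 PathHunter beta-arrestin assay in DiscoveRx D2 cells. Compounds were added with an EC20 of dopamine (50 nM final) for 90 min at 37 deg C. Luminescence was read 1 h after detection reagent, with 57 uM dopamine as the EC100 control.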
# * = called active by the depositor; ? = inconclusive; . = not tested or not shown; ! = not confirmed by another sample.
SMILES,D2 ag-1,D2 PAM-1,D2 ag-2,D2 antagonist,D2 PAM-2
Cc1cc(Nc2ccccc2)c2c([N+](=O)[O-])cc(C)c(C)c2n1,-1,39*,-1,-14,18
COc1cccc(CNC(=O)Cn2c(=O)cc(C)c3c(C)nn(C)c32)c1OC,.,-5,1,.,.
CCOC(=O)N1CCC(N(CCOC)C(=O)Nc2ccc(Cl)cc2)CC1,-9,0,0,-1,-14
Cc1ccc(CNC(=O)CN2C(=O)COc3ccccc32)cc1,.,-5,.,.,.
O=C(C1CCN(S(=O)(=O)N2CCOCC2)CC1)N1CCc2ccccc21,-5,0,-1,36*,-14
O=C(NCc1ccc(Cl)cc1)C1CCCN(c2cnccn2)C1 (stereo not given),-3,-4,-1,36*,-11
CN(Cc1ccccc1)c1ccc(-c2nc(-c3ccccn3)no2)cc1[N+](=O)[O-],.,2,1,.,.
COc1cc(NC(=O)Nc2c[nH]c(=O)[nH]c2=O)cc(OC)c1OC,.,0,.,.,.
Cc1ccc(-c2cc(C(=O)O)c3cc(Br)ccc3n2)s1,-2,-10,-1,31*!,22
O=C(O)c1cccnc1C(=O)N1CCc2c([nH]c3ccccc23)C1C(F)(F)F (stereo not given),4,6,-2,-16,-52
Fc1ccccc1N1CCN(C2CCCN(Cc3cccc(C(F)(F)F)c3)C2)CC1 (stereo not given),14,-14,29,55*,-6
O=C(NC(Cc1ccc2c(c1)OCO2)C(=O)N1CCCC1C(=O)O)c1ccccc1 (stereo not given),0,9,-1,34*,3
CCOC(=O)c1ccc(NC(=O)CCc2c(C)nc3c(c(C)nn3C(C)(C)C)c2C)cc1,.,1,.,.,.
Cc1cc2c(cc1S(=O)(=O)CCC(=O)N1CCC(C)CC1)OCC(=O)N2,.,8,-1,.,.
O=C(NCc1ccc(Cl)cc1)c1ccc2oc(=O)n(Cc3ccccc3)c2c1,.,13,.,.,.
O=C(c1cccn1-c1nnc(N2CCCCC2)s1)N1CCN(c2ccccc2)CC1,.,-8,0,.,.
O=C(NCc1ccco1)c1ccc2c(c1)N(Cc1ccccc1)C(=O)c1ccccc1S2(=O)=O,.,-1,0,.,.
COc1ccc(C(=O)N2CCC(C(=O)Nc3ccccc3Cl)CC2)cc1,.,-3,-2,.,.
COc1ccccc1NC(=O)N1CCCC1,0,2,0,33*,-5
COc1cccc(NC(=O)CSc2nc(-c3ccccc3Cl)nc3c2Cc2c(CO)cnc(C)c2O3)c1,.,-2,0,.,.
Cc1ccc(S(=O)(=O)N(C)c2ccc(C(=O)NCc3ccccn3)cc2)cc1,2,-12,0,57*,-7
Cc1ccc(-c2nc3sccn3c2Nc2ccc(C)c(C)c2)cc1,.,.,-1,.,.
NC1=C(Cl)C(=O)c2ccccc2C1=O,10,.,.,.,51*
CCOc1cccc(CNc2ccc(O)cc2)c1OCc1ccc(Cl)cc1,?,-7,0,-15,91*
COc1cc(C2=Nc3ccc(Br)cc3C(c3ccccc3)N2CC(=O)NN)cc(OC)c1OC (stereo not given),-5,-15,1,86*,-22
SMILES,D2 ag-1,D2 PAM-1,D2 ag-2,D2 antagonist,D2 PAM-2
COc1ccc(OC)c(-c2cc(C(=O)Nc3cc(C)on3)no2)c1,-2,-40,-1,38*,-19
COc1ccccc1CNc1nc(-c2ccco2)nn1S(=O)(=O)c1ccc2ccccc2c1,.,-6,-2,.,.
CCCOc1ccc(NC(=O)CC2C(=O)N(CC)C(=S)N2CCCN2CCN(Cc3ccccc3)CC2)cc1 (stereo not given),?,.,0,33*,-16
CC(C)Oc1ccc(CNC(=O)c2ccc3c(c2)N(Cc2ccc(F)cc2)CCS3)cc1,.,-4,0,.,.
C1=C(c2ccccc2)CCN(c2ncnc3nc[nH]c23)C1,2,4,0,-13,-3
COc1ccc([N+](=O)[O-])cc1NC(=O)C(C)c1ccccc1 (stereo not given),0,-3,0,32*,5
Cc1cccc(C)c1OCC(O)CN1CCc2ccccc2C1 (stereo not given),-6,.,.,.,-16
O=C1c2ccc([N+](=O)[O-])cc2S(=O)(=O)N1Cc1ccccc1,?,20,-1,16,72*
CCc1ccccc1NC(=O)N1CCCC(CCC(=O)N(C)CCc2ccccn2)C1 (stereo not given),-2,-8,-1,33*,-4
OCC1(CCCc2ccccc2)CCN(Cc2cnc(N3CCOCC3)s2)CC1,-2,-3,0,-9,-12
COc1ccc2c3c(cccc13)OC2=O,0,9,-1,5,-1
Cc1ccc(NC(=O)Cn2ccsc2=N)cc1S(=O)(=O)N(C)C,-3,-24,0,36*,-15
COc1ccc(C(=O)N/C(=C\c2ccc([N+](=O)[O-])cc2)C(=O)NC(CCSC)C(=O)O)cc1 (stereo not given),0,-4,18,35*,1
Cc1ccc(NC(=O)Cn2nc(C(F)(F)F)c3c2CCC3)cc1C,.,4,-1,.,.
CCOC(=O)c1cc2c(=O)n3ccccc3nc2n(CC2CCCO2)c1=NC(=O)c1ccc(OC)cc1OC (stereo not given),.,-7,.,.,.
Cc1cc(NC(=O)c2cc(-c3cccs3)nc3ccccc23)no1,7,0,0,37*,-2
O=C(N/N=C/c1cccc2ccccc12)c1cc2ccccc2o1,-4,-22,-1,52*,-21
Cc1nc2c(c(C)c1CCC(=O)NCc1ccc(Cl)cc1)c(=O)n(C)c(=O)n2C,.,-7,-2,.,.
CCOC(=O)c1c(S(=O)(=O)NCCc2cccs2)c(C)n(C)c1C,-6,9,0,-2,-7
Clc1ccc2c(c1)C(N1CCNCC1)Cc1ccccc1S2 (stereo not given),-3,-28,1,99*,-38
CCCCn1c(CCC)nc([N+](=O)[O-])c1Sc1ccc(Cl)cn1,-2,-12,2,40*,-13
O=C(Nc1ccc(F)cc1F)c1ccc(CN2CC(=O)N3CCCCC3C2=O)cc1 (stereo not given),.,26,-2,.,.
O=C(COC(=O)/C=C/c1cccc(C(F)(F)F)c1)NCc1ccccc1,-4,12,1,33*,5
Cc1nn(CC(=O)N2CCN(c3ccccc3)CC2)c(=O)c2cc3cc(F)ccc3n12,.,6,0,.,.
CCOC(=O)c1cc(S(=O)(=O)Nc2cc(F)ccc2C)[nH]n1,.,-3,1,.,.
SMILES,D2 ag-1,D2 PAM-1,D2 ag-2,D2 antagonist,D2 PAM-2
COC(=O)CN1C(c2cccc(Cl)c2)=Nc2ccc(Cl)cc2C1c1ccccc1 (stereo not given),-2,-13,-2,21,-36
COC(=O)CNC(=O)c1cccs1,-2,-8,0,66*,5
CCN1CCc2c(sc(N)c2C#N)C1,43*,.,0,4,?
CCOC(=O)c1cc(S(=O)(=O)NC2CCC(C)CC2)cn1C (stereo not given),3,99*,0,-10,1
CC(C)COC(=O)n1c(SCC(=O)N(C)C)nc2ccccc21,-6,10,0,31*,-7
Cc1cc2ccccc2n1CCNC(=O)c1ccccc1F,.,-11,.,.,.
